Our source for the log2 fold change values is the supplement of paper PMC12819154, “High-throughput peptide-centric local stability assay extends protein–ligand identification to membrane proteins, tissues and bacteria” (Nature Structural & Molecular Biology, 2025).
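Note: lysate desalted by size exclusion to strip endogenous ATP, peptide intensities built from DIA-NN precursor signals, and peptides missing any value discarded before comparison.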

Chain of UniProt P0AEZ1 (P0AEZ1 whole entry): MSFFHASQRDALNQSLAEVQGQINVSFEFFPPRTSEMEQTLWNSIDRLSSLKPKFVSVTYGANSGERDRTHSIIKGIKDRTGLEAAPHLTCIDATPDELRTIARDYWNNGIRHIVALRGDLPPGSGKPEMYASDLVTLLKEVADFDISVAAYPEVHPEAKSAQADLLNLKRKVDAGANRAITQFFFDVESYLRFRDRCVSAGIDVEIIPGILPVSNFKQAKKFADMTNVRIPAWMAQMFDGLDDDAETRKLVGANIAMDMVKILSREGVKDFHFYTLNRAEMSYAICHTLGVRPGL

This test has as its target UniProt P0AEZ1. The test is described as follows: log2 fold change of tryptic peptide abundance, ligand vs vehicle (limited proteolysis) (log2 ratio); higher = more trypsin-susceptible (destabilized). Particulars: peptide sequence: DYWNNGIR; peptide start residue: 105; ligand concentration: 5 mM; sample: E. coli desalted lysate; replicate design: treated before aliquoting. As to the method:
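HT-PELSA: desalted E. coli K-12 BW25113 lysate (with 12 mM MgCl2) incubated with 5 mM ATP (pH 7) or water for 30 min at 25 C, then a 4 min trypsin pulse at 22 C. Peptides were quantified by DIA-MS (4 replicates). Value is the peptide log2 fold change (treated/control); negative = stabilized. Scale: negative = ligand-stabilized region.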
As for `Nc1ncnc2c1ncn2[C@@H]1O[C@H](COP(=O)(O)OP(=O)(O)OP(=O)(O)O)[C@@H](O)[C@H]1O` [adenosine 5'-triphosphate], the log2 fold change is -1.01.
